According to ChEMBL document CHEMBL1961873, “Compounds: GSK PKIS; Assays: Nanosyn kinase panel” (2012):

The compounds below were run against Tyrosine-protein kinase HCK (Homo sapiens) (UniProt P08631). Conditions: at 1 µM.
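Further: values are averaged percent inhibition of HCK.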

Sequence of Tyrosine-protein kinase HCK (Homo sapiens) (P08631 2-526 limits assumed): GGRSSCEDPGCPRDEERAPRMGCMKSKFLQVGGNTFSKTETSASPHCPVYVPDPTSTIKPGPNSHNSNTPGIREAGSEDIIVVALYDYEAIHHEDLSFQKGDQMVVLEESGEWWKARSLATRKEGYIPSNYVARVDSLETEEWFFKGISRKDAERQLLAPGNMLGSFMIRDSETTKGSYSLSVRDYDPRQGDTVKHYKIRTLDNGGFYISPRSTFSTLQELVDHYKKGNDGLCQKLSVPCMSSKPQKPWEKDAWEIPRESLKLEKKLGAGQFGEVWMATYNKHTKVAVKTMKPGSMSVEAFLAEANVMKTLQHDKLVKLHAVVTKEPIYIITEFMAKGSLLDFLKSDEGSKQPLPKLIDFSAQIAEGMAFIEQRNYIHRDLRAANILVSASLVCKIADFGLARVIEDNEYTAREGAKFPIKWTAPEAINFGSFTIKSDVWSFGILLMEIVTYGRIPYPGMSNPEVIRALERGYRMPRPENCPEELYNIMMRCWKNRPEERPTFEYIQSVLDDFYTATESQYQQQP

| SMILES | inhibition [%] |
| --- | --- |
| COc1ccc(CNC(=O)c2ccc(-c3cc(-c4nnc(C)o4)ccc3C)cc2)cc1 | 4.62 |
| Fc1ccc(-c2cc(-c3c[nH]nc3-c3ccccn3)ccn2)cc1 | 6.04 |
| CS(=O)(=O)CCNCc1ccc(-c2ccc3ncnc(Nc4ccc(OCc5ccccc5)c(C(F)(F)F)c4)c3c2)o1 | 5.75 |
| COc1ccc2c(-c3ccnc(Nc4cccc(OC(F)(F)F)c4)n3)cnn2n1 | 11.3 |
| c1ccc(-c2nc3n(c2-c2ccc4c(c2)OCO4)CCC3)nc1 | 0.81 |
| COc1ccc(-c2cc(-c3c[nH]nc3-c3ccccn3)ccn2)cc1 | 10.3 |
| COc1ccc(-c2cc3c(N)ncnc3o2)cc1 | 7.05 |
| FC(F)(F)c1cccc(-c2nn3ncccc3c2-c2ccnc(Nc3ccc4c(c3)OCCO4)n2)c1 | 31.2 |
| N#Cc1c(NC(=O)CN2CCOCC2)sc2c1CCCC2 | 8.43 |
| COC(=O)Nc1nc2ccc(Oc3ccc(NC(=O)Nc4cccc(Cl)c4)cc3)cc2[nH]1 | 2.91 |
| CN1CCC(n2cnc(-c3ccc(F)cc3)c2-c2ccnc(Nc3ccccc3)n2)CC1 | 11.1 |
| Clc1ccc(-c2nn3ncccc3c2-c2ccnc(Nc3ccccc3)n2)cc1 | 34.1 |
| COc1ccc(-c2nn3ncccc3c2-c2ccnc(Nc3ccc4c(c3)OCCO4)n2)cc1 | 46 |
| Nc1nc(-c2ccc(F)cc2)c(-c2ccc3ncccc3n2)s1 | 17.5 |
| COc1ccc2[nH]c3c4[nH]c5ccc(OC)cc5c4c4c(c3c2c1)C(=O)NC4=O | 75.6 |
| Cc1ccc(O)cc1Nc1ccnc2cc(-c3ccccn3)ccc12 | 87.9 |
| NS(=O)(=O)c1ccc(N/N=C2\C(=O)Nc3ccc4ncccc4c32)cc1 | 73.5 |

| SMILES | inhibition [%] |
| --- | --- |
| CCN1CCC(CC(=O)Nc2n[nH]c3nnc(-c4cccc(F)c4F)cc23)CC1 | 1.32 |
| COc1cccc(-c2c[nH]c3c(N/N=C/c4ccncc4)ncnc23)c1 | 51.8 |
| NC(=O)c1sc(-n2cnc3ccc(C(F)(F)F)cc32)cc1OCc1ccccc1Br | 5.95 |
| CC(C)COC(=O)c1ccc2c(c1)/C(=C/Nc1ccc(S(N)(=O)=O)cc1)C(=O)N2 | 38.5 |
| CCn1c(-c2nonc2N)nc2cnc(Oc3cccc(NC(=O)c4ccc(N(C)C)cc4)c3)cc21 | 4.03 |
| Fc1cccc(COc2ccc(Nc3ncnc4sc(-c5ccco5)cc34)cc2Cl)c1 | 6.64 |
| CC(=O)NCc1cccc(C#Cc2cncnc2Nc2ccc(OCc3cccc(F)c3)c(Cl)c2)c1 | 2.97 |
| CS(=O)(=O)CCNCc1coc(-c2ccc3ncnc(Nc4ccc(OCc5ccccc5)cc4)c3c2)c1 | 9.64 |
| Cc1ccc2c(-c3ccnc(Nc4ccccc4)n3)c(-c3ccc(F)cc3)nn2n1 | 43.9 |
| O=S(=O)(CCNCc1ccc(-c2ccc3ncnc(Nc4ccc(OCc5cccc(F)c5)c(Cl)c4)c3c2)o1)c1ccccc1 | 8.65 |
| CCNC(=O)O[C@H]1CN[C@H](C#Cc2cc3ncnc(Nc4ccc(OCc5cccc(F)c5)c(Cl)c4)c3s2)C1 | 5.6 |
| c1ccc(COc2ccc(Nc3ncnc4ccc(-c5ccco5)cc34)cc2)cc1 | 1.93 |
| COC(=O)c1sc(-n2cnc3cc(OC)c(OC)cc32)cc1OCc1ccccc1C(F)(F)F | 28.1 |
| Cc1cccc2c1NC(=O)/C2=N\Nc1ccc(S(N)(=O)=O)cc1 | 6.57 |
| CC(=O)Nc1cccc(C#Cc2cncnc2Nc2ccc(OCc3cccc(F)c3)c(Cl)c2)c1 | 9.29 |
| CCn1c(-c2nonc2N)nc2ccccc21 | 8.93 |
